Consider eight compounds from PubChem BioAssay AID1917 (Vanderbilt High Throughput Screening Facility, 2009).

In all, about 3,000 compounds went through this assay and about 1,600 (53%) were called active. Roughly 10% stayed inconclusive and do not appear here. The set was probably picked from earlier hits. These entries were drawn from the full list. Unmarked numbers belong to inactive results.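 The calls were made as follows: active = Flux at 10 µM at least 3 SD below or above vehicle control mean in one or both replicates; inconclusive = no clear call, values can overlap the other calls; inactive = the rest.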

Chain of ATP-sensitive inward rectifier potassium channel 1 (Homo sapiens) (P48048 whole entry, looked up): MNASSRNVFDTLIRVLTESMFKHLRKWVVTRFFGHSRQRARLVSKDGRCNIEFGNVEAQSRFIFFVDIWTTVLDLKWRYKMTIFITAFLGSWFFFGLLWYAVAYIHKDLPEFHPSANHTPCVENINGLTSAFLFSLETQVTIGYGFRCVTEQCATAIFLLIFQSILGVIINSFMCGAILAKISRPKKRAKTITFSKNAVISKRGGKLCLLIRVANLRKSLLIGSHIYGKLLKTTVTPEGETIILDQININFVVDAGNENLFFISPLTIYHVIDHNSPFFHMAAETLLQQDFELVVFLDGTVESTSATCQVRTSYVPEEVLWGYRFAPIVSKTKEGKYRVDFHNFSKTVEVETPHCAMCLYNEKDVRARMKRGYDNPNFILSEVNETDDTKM

This experiment concerns the target ATP-sensitive inward rectifier potassium channel 1 (Homo sapiens) (UniProt P48048). In words: ROMK channel modulator hit retest, confirmation, cell-based, thallium flux, duplicate, resupplied hits (AID 1917). As to conditions: fluorescence ratio, at 10 µM, active compounds read low.
For the compound `COc1ccccc1N=Nc1c(O)[nH]c(=S)[nH]c1=O`, the normalized thallium flux (F/F0 slope) is 0.0657 (active).

Turning to `Clc1ccc2nc3c(c(-c4ccccc4)c2c1)CNCC3`, the normalized thallium flux (F/F0 slope) is 0.0588 (active).

Regarding `CC1(C)Cc2c(C#N)c(N3CCNCC3)nc(-c3ccco3)c2CS1`, the normalized thallium flux (F/F0 slope) was 0.0568 (active).

Take `NC(=O)Nc1cccc(C(F)(F)F)c1`: the normalized thallium flux (F/F0 slope) is 0.0825.

For `Cc1cc(C=C2C(=O)NC(=O)NC2=O)c(C)n1-c1ccncc1`, the normalized thallium flux (F/F0 slope) is 0.0636 (active).

Regarding `CCCCCCCCCCCCn1ccc(=N)cc1`, the normalized thallium flux (F/F0 slope) is 0.0386 (active).

On to `Cc1nc2ccccn2c1P(=S)(N1CCCCC1)N1CCCCC1`, for which the normalized thallium flux (F/F0 slope) was 0.0668 (active).

`N#Cc1ccc(Cn2cc(C(=O)c3ccco3)c3ccccc32)cc1`: the normalized thallium flux (F/F0 slope) was 0.0753.
